For 17 compounds, Potency, viability and viability (% of DMSO control) results are on record in PubChem BioAssay (NCATS).

Records with an inconclusive call do not appear. A number with no mark means an inactive call. Calls of active or inactive are those of the source. Calls come from the whole dose curve; as a rule, active = well fitted cell-killing curve with a large enough effect; inconclusive = small, poorly fitted or top-dose-only effect, or effect the other way; inactive = no such curve, though single readings can be large or run the other way.

A short description of assay [1]: Quantitative High-Throughput drug screen in 47 multiple myeloma cell lines against the NCATS MIPE library collection: LP1_DSMZ cell viability assay (AID 1918982). Note: nearly all actives have a fitted effect of over 35% in size. Note: potency is the fitted concentration of half-maximal effect. In short, it runs like this:
(§1)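 Myeloma cells (500/well) treated with MIPE 4.0 compounds for 48 h at 37 °C, 5% CO2. Viability read as ATP via CellTiter-Glo luminescence after 5 min at RT; DMSO-only wells = 100%, media-only = 0% viability.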

Assay [2] can be described thus: Quantitative High-Throughput drug screen in 47 multiple myeloma cell lines against the NCATS MIPE library collection: KMS34_JCRB cell viability assay (AID 1918985). Note: nearly all actives have a fitted effect of over 40% in size. Note: potency is the fitted concentration of half-maximal effect. In short, it runs like this: as §1
Assay [3] is described as follows: Quantitative High-Throughput drug screen in 47 multiple myeloma cell lines against the NCATS MIPE library collection: OCIMY5_PLB cell viability assay (AID 1918988). Note: nearly all actives have a fitted effect of over 65% in size. Note: potency is the fitted concentration of half-maximal effect. In short, it runs like this: as §1
Assay [4] is described as follows: Quantitative High-Throughput drug screen in 47 multiple myeloma cell lines against the NCATS MIPE library collection: OPM1_PLB cell viability assay (AID 1918989). Note: nearly all actives have a fitted effect of over 40% in size. Note: potency is the fitted concentration of half-maximal effect. In short, it runs like this:
as §1

Assay [5] in a line: Quantitative High-Throughput drug screen in 47 multiple myeloma cell lines against the NCATS MIPE library collection: SKMM1_PLB cell viability assay (AID 1919863). Note: nearly all actives have a fitted effect of over 35% in size. Note: potency is the fitted concentration of half-maximal effect. Particulars: SKMM1 myeloma viability, CellTiter-Glo ATP, 48 h; viability: hits give low values. In short, it runs like this: as §1
(In general: Cellular ATP, detected with luciferase, serves as a proxy for viable cell number.)

Assay [6] in a line: Quantitative High-Throughput drug screen in 47 multiple myeloma cell lines against the NCATS MIPE library collection: U266_ATCC cell viability assay (AID 1919864). Note: nearly all actives have a fitted effect of over 35% in size. Note: potency is the fitted concentration of half-maximal effect. In short, it runs like this: as §1
Assay [7] is described as follows: Quantitative High-Throughput drug screen in 47 multiple myeloma cell lines against the NCATS MIPE library collection: XG6_PLB cell viability assay (AID 1919865). Note: nearly all actives have a fitted effect of over 40% in size. Note: potency is the fitted concentration of half-maximal effect. In short, it runs like this:
as §1

The nature of assay [8]: Quantitative High-Throughput drug screen in 47 multiple myeloma cell lines against the NCATS MIPE library collection: VP6_DJ cell viability assay (AID 1919867). Note: nearly all actives have a fitted effect of over 40% in size. Note: potency is the fitted concentration of half-maximal effect. In short, it runs like this:
as §1

The nature of assay [9]: Quantitative High-Throughput drug screen in 47 multiple myeloma cell lines against the NCATS MIPE library collection: UTMC2_PLB cell viability assay (AID 1919868). Note: nearly all actives have a fitted effect of over 55% in size. Note: potency is the fitted concentration of half-maximal effect. Particulars: CellTiter-Glo ATP luminescence, 48 h; viability (% of DMSO control): at 45.8 µM (top of the series). In short, it runs like this:
as §1

Assay [10] can be described thus: Quantitative High-Throughput drug screen in 47 multiple myeloma cell lines against the NCATS MIPE library collection: PE2_PLB cell viability assay (AID 1919869). Note: nearly all actives have a fitted effect of over 35% in size. Note: potency is the fitted concentration of half-maximal effect. In short, it runs like this:
as §1

A short description of assay [11]: Quantitative High-Throughput drug screen in 47 multiple myeloma cell lines against the NCATS MIPE library collection: RPMI8226_ATCC cell viability assay (AID 1919871). Note: nearly all actives have a fitted effect of over 30% in size. Note: potency is the fitted concentration of half-maximal effect. In short, it runs like this: as §1
Assay [12] can be described thus: Quantitative High-Throughput drug screen in 47 multiple myeloma cell lines against the NCATS MIPE library collection: OPM2_DSMZ cell viability assay (AID 1919872). Note: nearly all actives have a fitted effect of over 30% in size. Note: potency is the fitted concentration of half-maximal effect. In short, it runs like this:
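Relative luminescence from CellTiter-Glo served as the viability signal, referenced to DMSO-treated (100%) and cell-free medium (0%) controls. Treatment lasted 48 hours at 37C with 500 cells per well.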

A short description of assay [13]: Quantitative High-Throughput drug screen in 47 multiple myeloma cell lines against the NCATS MIPE library collection: KMS11_JCRBsus cell viability assay (AID 1919873). Note: nearly all actives have a fitted effect of over 50% in size. Note: potency is the fitted concentration of half-maximal effect. In short, it runs like this: as §1
Assay [14] in a line: Quantitative High-Throughput drug screen in 47 multiple myeloma cell lines against the NCATS MIPE library collection: KMS28BM_JCRB cell viability assay (AID 1919874). Note: nearly all actives have a fitted effect of over 35% in size. Note: potency is the fitted concentration of half-maximal effect. In short, it runs like this: as §1
Assay [15] in a line: Quantitative High-Throughput drug screen in 47 multiple myeloma cell lines against the NCATS MIPE library collection: OCIMY7_PLB cell viability assay (AID 1918987). Note: potency is the fitted concentration of half-maximal effect; nearly all actives have a fitted effect of over 65% in size. In short, it runs like this:
as §1

Assay [16] in a line: Quantitative High-Throughput drug screen in 47 multiple myeloma cell lines against the NCATS MIPE library collection: PCM6_Riken cell viability assay (AID 1919870). Note: nearly all actives have a fitted effect of over 30% in size. Note: potency is the fitted concentration of half-maximal effect. In short, it runs like this:
as §1

Assay [17] in a line: Quantitative High-Throughput drug screen in 47 multiple myeloma cell lines against the NCATS MIPE library collection: XG1_PLB cell viability assay (AID 1919866). Note: nearly all actives have a fitted effect of over 35% in size. Note: potency is the fitted concentration of half-maximal effect. In short, it runs like this:
as §1

A short description of assay [18]: Quantitative High-Throughput drug screen in 47 multiple myeloma cell lines against the NCATS MIPE library collection: L363_DSMZ cell viability assay (AID 1918984). Note: nearly all actives have a fitted effect of over 40% in size. Note: potency is the fitted concentration of half-maximal effect. In short, it runs like this: as §1
Assay [19] is described as follows: Quantitative High-Throughput drug screen in 47 multiple myeloma cell lines against the NCATS MIPE library collection: KMS28PE_JCRB cell viability assay (AID 1918983). Note: nearly all actives have a fitted effect of over 35% in size. In short, it runs like this: as §1

In the case of `N[C@@H]1CONC1=O`, the Potency entry in [1], in assay [2], in assay [3], in assay [4], in assay [6] and in assay [7] was “inactive” in each case. Also, the Potency entry in assay [9], in [10], in assay [11], in assay [12], in [13] and in [14] was “inactive” each time. Moreover, the viability in assay [5] was 132%. Also, the Potency in assay [8] was 20.9 µM (active).
Take `COc1ccc2nc(S(=O)Cc3ncc(C)c(OC)c3C)[nH]c2c1` (stereo unspecified): the Potency entry in assay [1], in assay [2], in assay [3], in [10], in assay [11] and in assay [13] was “inactive” throughout. In addition, the results for the Potency in assay [15], in [8] and in assay [16] were 16.6 µM (active), 16.6 µM (active) and 20.9 µM (active), respectively. In assay [9], the viability (% of DMSO control) was 120% (active).
As for `Cc1cc(SCc2sc(-c3ccc(C(F)(F)F)cc3)nc2C)ccc1OCC(=O)O`, the Potency result in [1], in [2], in assay [7], in assay [16] and in [12] was “inactive” each time. For the same compound, the Potency is 20.9 µM (active) in assay [15], 3.72 µM (active) in assay [3], 16.6 µM (active) in assay [5] and 14.8 µM (active) in assay [11].
For `CS(=O)(=O)Oc1ccc2c(NC(N)=O)c(C(=O)c3ccc(Cl)cc3Cl)oc2c1`, the Potency entry in assay [1], in [2], in [3] and in assay [12] was “inactive” throughout. Moreover, the Potency in assay [4] is 20.9 µM (active); in assay [6] it was 11.8 µM (active); in [7] it was 16.6 µM (active); in [17], 20.9 µM (active); in assay [8], 9.35 µM (active); in [9] it was 16.6 µM (active). The Potency in [10] is 23.5 µM (active); in [16], 20.9 µM (active); in assay [13], 5.26 µM (active); in assay [14], 2.35 µM (active). Moreover, the viability in assay [5] was 128%.
In the case of `O=C(O)[C@@H](c1ccc(OCc2ccc3ccccc3n2)cc1)C1CCCC1`, the Potency entry in assay [1], in assay [2], in assay [4], in assay [10], in assay [16] and in [12] was “inactive” each time. For the same compound, the Potency is 5.9 µM (active) in assay [15], 5.26 µM (active) in assay [17] and 5.9 µM (active) in assay [8]. For the same compound, the viability in [5] was 106%.
Consider `Oc1ccc(C2CNCCc3c2cc(O)c(O)c3Cl)cc1` (stereo unspecified), for which the Potency entry in [1], in assay [4], in assay [10], in assay [11], in [12] and in [13] was “inactive” each time. Moreover, the Potency result in assay [14] is “inactive”. Besides, the Potency in assay [2] was 14.8 µM (active); in [3], 16.6 µM (active). The viability in assay [5] is 103%.
With `Cc1cnc(NC(=O)C2=C(O)c3ccccc3S(=O)(=O)N2C)s1`, the Potency entry in assay [1], in assay [2], in [3], in assay [4], in assay [11] and in [12] was “inactive” throughout. Also, the Potency result in [13] and in assay [14] was “inactive” throughout.
Regarding `C[C@]12CC[C@H](O)CC1=CC[C@@H]1[C@H]2CC[C@]2(C)C(c3cccnc3)=CC[C@H]12`, the Potency result in assay [1], in assay [2], in assay [3], in assay [10], in assay [16] and in assay [11] was “inactive” in each case. The Potency result in assay [12] and in assay [14] was “inactive” throughout. In addition, the Potency in assay [5] was 1.82 µM (active); in assay [7], 3.23 µM (active); in assay [8], 8.12 µM (active).
As to `COc1c(Cl)cc2c([nH]c3cnccc32)c1NC(=O)c1cccnc1C`, the Potency in [1] was 7.43 µM (active); in assay [18] it was 743 nM (active); in assay [2] it was 3.32 µM (active); in assay [15], 2.09 µM (active); in assay [3] it was 9.35 µM (active); in assay [4], 2.96 µM (active). Besides, the Potency in assay [5] is 6.62 µM (active); in [7], 0.166 µM (active); in assay [10], 3.32 µM (active); in [16], 1.66 µM (active); in assay [13], 23.5 µM (active); in [14] it was 26.4 µM (active). Further, the Potency entry in assay [11] and in [12] was “inactive” throughout.
As for `CCC(C)N(C)C(=O)c1cc2ccccc2c(-c2ccccc2Cl)n1` (stereo unspecified), the Potency entry in assay [1], in [19] and in [4] was “inactive” in each case. Also, the Potency in [7] is 8.33 µM (active); in assay [17], 5.26 µM (active); in [8], 6.62 µM (active); in assay [16], 16.6 µM (active).
Turning to `NC(=O)C1CCCc2c1[nH]c1ccc(Cl)cc21` (stereo unspecified), the Potency result in [1], in [19], in assay [11], in assay [12] and in [13] was “inactive” each time. The Potency in assay [4] was 4.69 µM (active); in [7], 20.9 µM (active); in [17] it was 16.6 µM (active); in assay [8], 3.32 µM (active); in [10] it was 16.6 µM (active). In addition, in assay [5], the viability was 110%.
As to `Cc1ccccc1C(OCCN(C)C)c1ccccc1` (stereo unspecified), the Potency entry in [1], in assay [18], in assay [4], in [6], in assay [8] and in [10] was “inactive” in each case. The Potency entry in assay [11], in assay [12] and in assay [13] was “inactive” throughout. For the same compound, in assay [14], the Potency was 7.43 µM (active).
Turning to `O=NN(CCCl)C(=O)NCCCl`, the Potency entry in assay [1], in assay [18], in [4], in assay [7], in assay [17] and in [8] was “inactive” throughout. The Potency result in assay [10], in [16], in [11] and in assay [12] was “inactive” each time. The viability in [5] was 118%.
On to `CC[C@@H](C)[C@H](NC(=O)[C@H](CC1CCCCC1)NC(=O)c1ccno1)C(=O)N1CCC2(CCc3ccccc32)CC1`, for which the Potency was 9.35 µM (active) in assay [1], 7.43 µM (active) in [2], 8.33 µM (active) in [3] and 11.8 µM (active) in assay [12]. The Potency entry in assay [4], in assay [10] and in assay [14] was “inactive” each time.
Turning to `Cc1ccccc1C(C(=O)NC1CCCC1)N(C(=O)Cn1cnc2ccccc21)c1cccc(F)c1` (stereo unspecified), the Potency in assay [1] is 3.32 µM (active); in [5], 10.5 µM (active); in assay [17] it was 18.7 µM (active); in assay [8], 2.35 µM (active); in assay [11], 3.72 µM (active). In addition, the Potency entry in [19], in assay [7], in assay [16] and in [14] was “inactive” in each case.
On to `N=c1nc(N2CCCCC2)cc(N)n1O`, for which the Potency entry in assay [1], in assay [19], in [6], in [11], in [13] and in assay [14] was “inactive” in each case. Further, the Potency is 37.2 µM (active) in [15], 16.6 µM (active) in [4], 23.5 µM (active) in assay [7] and 23.5 µM (active) in [16].
Take `OC(CN1CCC(Cc2ccc(F)cc2)CC1)c1ccc(Cl)cc1` (stereo unspecified): the Potency result in [1], in assay [18], in assay [4], in assay [7], in [17] and in assay [9] was “inactive” each time. Besides, the Potency result in [10], in [11], in assay [12] and in assay [13] was “inactive” in each case.

In general, viability refers to a read-out of living cells in per cent, often relative to untreated cells.
